PubChem BioAssay (NCATS)
Records with an inconclusive call do not appear. A call without a number means that no potency is given here. Active and inactive are the calls of the source. Unless noted, the call rests on the fitted dose curve; in most records, active means well fitted curve in the direction sought with a large enough effect; inconclusive means small, poorly fitted or top-dose-only effect, or another doubt; inactive means no such curve, though single readings can be large; an effect the other way counts as inactive or inconclusive.

Legend:
[1] = qHTS for differential inhibitors of proliferation of Plasmodium falciparum line HB3 (AID 1886); details: Potency: Plasmodium falciparum HB3 proliferation inhibition;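 further: parasites grown with compound for 72 h before SYBR Green readout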; further: potency means the concentration at half of the fitted maximal effect
[2] = molecular target: Ferritin light chain (Equus caballus) (UniProt P02791); assay: qHTS Validation Assay for Identification of Novel General Anesthetics (AID 2323); further: series mostly up to about 77 µM
In short: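 10 uM horse-spleen apoferritin + 1-AMA (50% saturated, PBS); cpd pin-transferred, 10 min RT. Ex 380/Em 535 nm endpoint. Activity normalized between free 1-AMA and 1-AMA/apoferritin; 4-parameter Hill fit of concentration-response.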

[3] = molecular target: ATP-dependent DNA helicase Q1 (Homo sapiens) (UniProt P46063); assay: qHTS Validation Assay for Inhibitors of RecQ-Like Dna Helicase 1 (RECQ1) (AID 2353); further: potency means the concentration at half of the fitted maximal effect
In short: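 50 nM RECQ1T1 preincubated 15 min with compound in Tris pH 8.0 buffer with MgCl2, DTT, Tween-20 and 2.5 ug/ml poly(dI-dC); started with 200 nM TAMRA/BHQ-2 forked duplex and 2 mM ATP. Unwinding read as fluorescence (525/598 nm), two reads 2 h apart.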

[4] = Cytometric Cell-Based qHTS for Inhibitors of the mTORC1 Signaling Pathway in MEF (Tsc2-/-, p53-/-) Cells (AID 2660);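 further: Tsc2 and p53 null MEFs carrying empty vector with compound for 24 h; percent of cells above a phospho-rpS6 to PI ratio cutoff in each well; series mostly up to about 38 µM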
In short: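 Percent of cells positive for normalized phospho-S6 staining is reported, with the cutoff set from rapamycin (7.5 nM) versus DMSO wells. Tsc2-/-, p53-/- MEFs received compound for 24 hrs.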

[5] = High Content Imaging Cell-Based qHTS for Inhibitors of the mTORC1 Signaling Pathway in MEF (Tsc2-/-, p53-/-) Cells (AID 2666);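 further: percent of cells scored positive for phospho-rpS6 Ser235/236 immunostaining by imaging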
In short: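 Cells were plated, dosed with compound after 24 hrs, and incubated another 24 hrs at 37 degree Celsius. Fixed cells were immunostained for phospho-rpS6 Ser235/236 and counterstained, and the normalized signal was scored as % active cells against rapamycin and DMSO controls.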

[6] = High Content Imaging Cell-Based qHTS for Inhibitors of the mTORC1 Signaling Pathway in MEF Cells (AID 2667);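 further: Tsc2-/- p53-/- MEFs stably re-expressing wild-type Tsc2 exposed 24 h; series mostly up to about 38 µM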
In short: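 Immunofluorescence for rpS6 phosphorylation in MEFs of Tsc2-/-, p53-/- background rescued with WT Tsc2. Compound exposure lasted 24 hrs. Inhibition was scored against rapamycin-treated control wells.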

[7] = Cytometry Cell-Based qHTS for Inhibitors of the mTORC1 Signaling Pathway in MEF cells (AID 2668);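 further: Tsc2-/- p53-/- mouse embryonic fibroblasts stably re-expressing wild-type Tsc2; percent cells positive for phospho-rpS6 Ser235/236 relative to propidium iodide stain; series mostly up to about 38 µM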
In short: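 Read-out: phospho-rpS6 Ser235/236 immunofluorescence normalized to propidium iodide intensity, scored as % active cells against a rapamycin (7.5 nM) threshold. Cells: Tsc2-/-, p53-/- MEFs stably expressing WT Tsc2, compound-treated 24 hrs at 37 degree Celsius.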

[8] = Validation screen for inhibitors of Lassa infection (AID 463096; calls by dose curve)
[9] = Validation screen for small molecules that induce DNA re-replication in MCF 10A normal breast cells (AID 463097); further: nearly all actives have a fitted effect of over 60% in size; further: potency means the concentration at half of the fitted maximal effect
In short: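 250 MCF 10A cells/well; compound pin-transferred; 48 hr, 37 C, 5% CO2; Hoechst 40 min; imaged 405/500-530 nm. Hits = more high-intensity nuclei.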

[10] = molecular target: Ubiquitin carboxyl-terminal hydrolase 2 (Homo sapiens) (UniProt O75604); assay: qHTS Validation Assay for Inhibitors of Ubiquitin-specific Protease USP2a Using CHOP2 as the Reporter (AID 463106); further: potency means the concentration at half of the fitted maximal effect
In short: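 10nM USP2 core + cpd, 30min RT; add 25nM Ub-CHOP2/25nM substrate; 60min RT; FI 485/531nm. Buffer Tris pH 8.0, CaCl2, BME, CHAPS. Norm. to NEM = 100% inhibition; time-zero read flags fluorescent artifacts.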

[11] = molecular target: DNA polymerase III PolC-type (Bacillus subtilis (strain 168)) (UniProt P13267); assay: qHTS Validation Assay for the Inhibitors of DNA Replication in Gram-Positive Bacteria (AID 485295); further: potency means the concentration at half of the fitted maximal effect
In short: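 PicoGreen fluorescence (ex 480–485/em 535–540 nm) reports dsDNA synthesized on ssM13Gori template with dNTPs/NTPs. Enzyme: holoenzyme rebuilt from purified PolC, beta subunit, SSB and primase. Compound preincubated before substrate addition; RT throughout.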

[12] = molecular target: Tumor susceptibility gene 101 protein (Homo sapiens) (UniProt Q99816); assay: qHTS Validation Assay for Iinhibitors of HIV-1 Budding by Blocking the Interaction of PTAP/TSG101 (AID 485342; calls by dose curve)
In short: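 FP read-out: FITC-PTAP peptide, 50 nM final, binding Tsg101 binding domain, 10 uM final; 20 min r.t.; 10 mM HEPES pH 7.5, 0.15 M NaCl, 0.01% Tween 20, 3 mM EDTA, 0.1 mM TCEP.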

[13] = qHTS Validation Assay to Find Inhibitors of Chronic Active B-Cell Receptor Signaling (AID 485345; active means well fitted curve in the direction sought with a large enough effect in the main read-out, with a control signal flat, not every such curve was filed as active)
In short: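 Read-out: ratio of filter-corrected green (IkappaBalpha fusion) to red (native) luciferase signal in doxycycline-induced TMD8 cells after 4 h at 37C. Titration spanned 46 uM–3 nM; Data were normalised to basal cells and 10 uM MG-132 wells.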

[14] = molecular target: Beta-2 adrenergic receptor (Homo sapiens) (UniProt P07550); assay: qHTS validation assay of beta-arrestin-biased ligands of beta2-adrenergic receptor (AID 485366)
In short: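 Luminescence from a tTA-responsive luciferase, induced when recombinant beta-arrestin is recruited to recombinant beta2-AR, served as the agonism signal. Cells were exposed to compound for 18 hr at 37 degrees C; titrations spanned up to 46 microM.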

[15] = molecular target: ATP-dependent 6-phosphofructokinase (Trypanosoma brucei brucei) (UniProt O15648); assay: qHTS Validation Assay to Find Inhibitors of T. brucei phosphofructokinase (AID 485368); further: potency means the concentration at half of the fitted maximal effect
In short: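 Activity was normalized between 1x (1.25 nM) PFK wells as no inhibition and enzyme-free wells as full inhibition, from luminescence after ADP-Glo detection of ADP made from 0.5 mM F6P and 0.1 mM ATP over 45 min.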

[16] = molecular target: RecQ-like DNA helicase BLM (Homo sapiens) (UniProt P54132); assay: qHTS Validation Assay for Inhibitors of Bloom's syndrome helicase (BLM) (AID 2364)
In short: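 Forked 20-bp duplex substrate (200 nM, TAMRA/BHQ-2) plus 2 mM ATP added after 15 min compound preincubation with 50 nM enzyme, pH 8.0, poly(dI-dC) 2.5 ug/ml. Strand separation followed by fluorescence (525/598 nm) over 2 h, normalized to enzyme-free and DMSO controls.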

[17] = qHTS Assay for Identification of Small Molecule Inducers of Hypoxia Response (AID 2120; active means well fitted curve in the direction sought with a large enough effect in the signal ratio, with a control signal flat, not every such curve was filed as active; the % refers to the signal ratio)
In short: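 Induction of beta-lactamase reporter activity was measured in CellSensor HRE-bla ME-180 cells after 17 h compound treatment at 37 degrees C, using CCF4 substrate and the 460nm/530nm emission ratio to derive AC50 values.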

[18] = qHTS Assay for Modulators of Human Peripheral Myelin Protein 22 (PMP22) Expression/Activity (AID 1967; active means well fitted curve in the direction sought with a large enough effect in the signal ratio; the % refers to the signal ratio)
In short: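 Mouse MSC80 Schwann line, Pmp22 promoter–CBG68 reporter, EF-alpha–CBR internal control. 24h compound exposure, 37 °C/5% CO2, DMEM + 10% FBS. Readout: corrected green/red luminescence ratio, normalized to untreated cells; concentration-response curves fitted and classified.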

ATP-dependent 6-phosphofructokinase (Trypanosoma brucei brucei), sequence (O15648 whole entry, looked up): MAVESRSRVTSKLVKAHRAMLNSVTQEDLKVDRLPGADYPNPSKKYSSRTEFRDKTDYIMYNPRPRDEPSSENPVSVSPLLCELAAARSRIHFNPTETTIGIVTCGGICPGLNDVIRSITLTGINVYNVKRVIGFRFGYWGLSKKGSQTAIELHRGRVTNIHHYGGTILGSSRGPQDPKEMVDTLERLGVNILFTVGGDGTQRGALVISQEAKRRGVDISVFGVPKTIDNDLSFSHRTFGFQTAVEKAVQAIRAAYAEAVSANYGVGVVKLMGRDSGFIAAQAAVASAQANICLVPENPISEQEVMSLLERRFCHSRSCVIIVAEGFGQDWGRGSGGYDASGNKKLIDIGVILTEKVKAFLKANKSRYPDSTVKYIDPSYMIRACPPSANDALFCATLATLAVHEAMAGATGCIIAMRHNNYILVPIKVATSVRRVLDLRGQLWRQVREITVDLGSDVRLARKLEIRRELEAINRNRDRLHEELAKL
RecQ-like DNA helicase BLM (Homo sapiens), sequence (P54132 whole entry, looked up): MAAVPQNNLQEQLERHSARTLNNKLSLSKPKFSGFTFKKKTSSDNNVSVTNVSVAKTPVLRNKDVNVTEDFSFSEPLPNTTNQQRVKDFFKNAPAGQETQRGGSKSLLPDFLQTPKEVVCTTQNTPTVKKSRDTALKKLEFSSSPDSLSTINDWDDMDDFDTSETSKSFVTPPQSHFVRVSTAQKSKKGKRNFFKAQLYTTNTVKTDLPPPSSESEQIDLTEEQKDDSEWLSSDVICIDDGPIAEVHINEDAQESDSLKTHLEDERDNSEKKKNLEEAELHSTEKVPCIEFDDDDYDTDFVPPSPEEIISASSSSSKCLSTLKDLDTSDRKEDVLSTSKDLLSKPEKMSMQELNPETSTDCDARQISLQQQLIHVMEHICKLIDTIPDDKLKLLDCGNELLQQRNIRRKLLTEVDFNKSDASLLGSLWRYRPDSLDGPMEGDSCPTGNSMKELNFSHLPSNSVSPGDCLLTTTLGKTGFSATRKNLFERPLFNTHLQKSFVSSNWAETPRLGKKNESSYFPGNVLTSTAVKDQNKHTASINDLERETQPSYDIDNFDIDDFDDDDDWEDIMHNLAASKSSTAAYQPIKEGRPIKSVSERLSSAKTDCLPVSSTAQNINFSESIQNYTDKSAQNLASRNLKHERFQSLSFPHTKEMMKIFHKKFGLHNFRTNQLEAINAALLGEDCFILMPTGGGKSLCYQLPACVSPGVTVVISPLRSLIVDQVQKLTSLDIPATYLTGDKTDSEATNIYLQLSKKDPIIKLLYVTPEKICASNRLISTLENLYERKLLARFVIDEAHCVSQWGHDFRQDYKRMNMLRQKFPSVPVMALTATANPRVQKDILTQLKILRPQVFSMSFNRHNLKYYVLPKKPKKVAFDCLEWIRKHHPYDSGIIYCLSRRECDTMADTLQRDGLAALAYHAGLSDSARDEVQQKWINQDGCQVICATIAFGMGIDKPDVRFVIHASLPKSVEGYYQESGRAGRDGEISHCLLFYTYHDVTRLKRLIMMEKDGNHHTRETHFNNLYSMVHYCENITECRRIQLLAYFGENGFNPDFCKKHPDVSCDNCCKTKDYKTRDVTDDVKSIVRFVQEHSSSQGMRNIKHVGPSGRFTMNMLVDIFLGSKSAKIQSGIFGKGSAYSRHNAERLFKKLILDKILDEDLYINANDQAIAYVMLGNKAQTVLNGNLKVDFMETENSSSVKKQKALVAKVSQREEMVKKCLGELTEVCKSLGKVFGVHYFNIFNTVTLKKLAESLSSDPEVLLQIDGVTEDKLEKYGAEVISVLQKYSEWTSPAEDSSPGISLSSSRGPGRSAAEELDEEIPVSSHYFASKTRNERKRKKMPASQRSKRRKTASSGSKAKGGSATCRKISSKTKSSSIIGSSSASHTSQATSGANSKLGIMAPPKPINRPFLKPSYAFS
ATP-dependent DNA helicase Q1 (Homo sapiens), sequence (P46063 whole entry, looked up): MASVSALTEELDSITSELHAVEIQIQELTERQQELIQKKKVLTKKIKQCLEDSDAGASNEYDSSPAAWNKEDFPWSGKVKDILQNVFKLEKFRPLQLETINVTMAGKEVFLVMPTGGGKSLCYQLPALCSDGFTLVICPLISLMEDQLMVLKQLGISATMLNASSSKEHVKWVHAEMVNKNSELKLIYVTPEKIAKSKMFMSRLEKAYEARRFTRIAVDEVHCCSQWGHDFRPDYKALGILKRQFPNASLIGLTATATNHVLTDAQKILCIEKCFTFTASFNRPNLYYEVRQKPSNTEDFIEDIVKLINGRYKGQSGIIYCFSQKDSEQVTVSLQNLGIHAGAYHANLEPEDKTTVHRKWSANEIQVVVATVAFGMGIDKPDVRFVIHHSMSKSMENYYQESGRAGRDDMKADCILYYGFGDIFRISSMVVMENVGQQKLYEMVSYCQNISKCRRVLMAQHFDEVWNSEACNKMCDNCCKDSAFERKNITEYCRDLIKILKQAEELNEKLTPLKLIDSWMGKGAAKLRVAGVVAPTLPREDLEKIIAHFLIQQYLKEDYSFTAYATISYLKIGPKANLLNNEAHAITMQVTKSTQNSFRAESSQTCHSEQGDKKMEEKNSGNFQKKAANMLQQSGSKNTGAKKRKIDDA
DNA polymerase III PolC-type (Bacillus subtilis (strain 168)), sequence (P13267 whole entry, looked up): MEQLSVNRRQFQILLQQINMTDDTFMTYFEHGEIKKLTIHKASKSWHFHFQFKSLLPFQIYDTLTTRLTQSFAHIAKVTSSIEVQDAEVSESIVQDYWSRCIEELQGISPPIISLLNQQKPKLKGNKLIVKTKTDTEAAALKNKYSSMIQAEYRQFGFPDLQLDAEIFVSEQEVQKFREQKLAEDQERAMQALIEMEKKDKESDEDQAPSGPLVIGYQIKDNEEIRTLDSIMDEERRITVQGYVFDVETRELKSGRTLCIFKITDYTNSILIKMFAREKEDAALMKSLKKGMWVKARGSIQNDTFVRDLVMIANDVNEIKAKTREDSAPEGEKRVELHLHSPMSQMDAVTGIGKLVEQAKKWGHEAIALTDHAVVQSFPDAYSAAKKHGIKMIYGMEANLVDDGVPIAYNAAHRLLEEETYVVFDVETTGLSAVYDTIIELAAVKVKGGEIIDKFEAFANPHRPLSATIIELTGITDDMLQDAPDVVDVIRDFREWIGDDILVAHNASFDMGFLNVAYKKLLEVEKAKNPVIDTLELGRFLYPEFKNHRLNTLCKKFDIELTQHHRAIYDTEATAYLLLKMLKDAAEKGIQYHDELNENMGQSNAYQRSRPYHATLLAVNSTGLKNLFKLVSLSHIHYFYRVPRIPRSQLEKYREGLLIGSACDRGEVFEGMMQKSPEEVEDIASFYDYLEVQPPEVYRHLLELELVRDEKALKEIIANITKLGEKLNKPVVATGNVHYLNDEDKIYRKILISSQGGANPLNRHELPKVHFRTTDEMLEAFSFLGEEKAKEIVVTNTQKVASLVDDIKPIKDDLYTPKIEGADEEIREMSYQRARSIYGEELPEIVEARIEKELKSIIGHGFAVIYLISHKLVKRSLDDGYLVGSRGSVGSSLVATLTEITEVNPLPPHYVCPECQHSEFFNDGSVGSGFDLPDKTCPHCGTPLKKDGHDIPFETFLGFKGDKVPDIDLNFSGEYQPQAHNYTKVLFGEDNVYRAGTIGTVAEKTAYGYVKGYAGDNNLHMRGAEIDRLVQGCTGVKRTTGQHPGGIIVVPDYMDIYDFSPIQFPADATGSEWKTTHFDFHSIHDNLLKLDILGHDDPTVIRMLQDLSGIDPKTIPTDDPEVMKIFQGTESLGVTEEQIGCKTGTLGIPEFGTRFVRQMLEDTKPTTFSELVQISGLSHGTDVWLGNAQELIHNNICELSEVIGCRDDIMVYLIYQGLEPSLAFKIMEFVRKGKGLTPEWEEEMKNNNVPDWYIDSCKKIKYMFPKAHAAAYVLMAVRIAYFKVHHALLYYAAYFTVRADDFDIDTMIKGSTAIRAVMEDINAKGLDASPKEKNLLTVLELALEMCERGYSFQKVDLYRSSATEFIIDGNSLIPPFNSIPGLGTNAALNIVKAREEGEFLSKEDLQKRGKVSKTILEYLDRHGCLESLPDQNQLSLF
Tumor susceptibility gene 101 protein (Homo sapiens), sequence (Q99816 whole entry, looked up, the tested form may be a part): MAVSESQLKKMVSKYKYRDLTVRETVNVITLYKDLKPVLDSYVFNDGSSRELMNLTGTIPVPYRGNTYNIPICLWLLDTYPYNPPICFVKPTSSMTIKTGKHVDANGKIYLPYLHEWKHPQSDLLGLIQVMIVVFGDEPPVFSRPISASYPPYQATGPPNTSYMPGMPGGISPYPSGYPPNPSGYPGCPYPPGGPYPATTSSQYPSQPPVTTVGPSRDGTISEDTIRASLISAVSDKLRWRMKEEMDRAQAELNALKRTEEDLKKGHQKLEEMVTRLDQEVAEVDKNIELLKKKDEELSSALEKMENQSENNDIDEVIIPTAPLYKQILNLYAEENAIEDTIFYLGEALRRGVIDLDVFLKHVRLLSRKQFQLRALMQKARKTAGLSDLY
Beta-2 adrenergic receptor (Homo sapiens), sequence (P07550 whole entry, looked up): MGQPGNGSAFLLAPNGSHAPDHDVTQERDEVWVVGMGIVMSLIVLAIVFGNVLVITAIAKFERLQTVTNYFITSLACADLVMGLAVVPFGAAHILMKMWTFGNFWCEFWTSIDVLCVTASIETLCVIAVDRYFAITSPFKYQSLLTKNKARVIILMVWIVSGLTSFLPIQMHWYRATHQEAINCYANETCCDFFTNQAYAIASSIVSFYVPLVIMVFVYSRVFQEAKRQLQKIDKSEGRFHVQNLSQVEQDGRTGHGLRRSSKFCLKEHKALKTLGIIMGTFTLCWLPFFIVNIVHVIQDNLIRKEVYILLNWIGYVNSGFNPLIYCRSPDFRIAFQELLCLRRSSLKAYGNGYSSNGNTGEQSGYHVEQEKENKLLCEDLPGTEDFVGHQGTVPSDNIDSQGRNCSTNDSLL
Ferritin light chain (Equus caballus), sequence (P02791 2-175 limits assumed): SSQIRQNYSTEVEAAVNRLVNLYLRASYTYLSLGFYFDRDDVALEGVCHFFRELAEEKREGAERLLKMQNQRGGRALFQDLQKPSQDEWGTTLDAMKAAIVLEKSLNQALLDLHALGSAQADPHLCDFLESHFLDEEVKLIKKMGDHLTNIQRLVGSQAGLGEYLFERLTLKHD

Compound	Potency [1]	outcome [2]	Potency [3]	Potency [4]	Potency [5]	Potency [6]	Potency [7]	Potency [8]	Potency [9]	Potency [10]	Potency [11]	outcome [12]	Potency [13]	outcome [14]	Potency [15]	Potency [16]	outcome [17]	outcome [18]
CCCN(CCC)[C@@H]1CCc2cccc(O)c2C1	10 µM (active)	inactive	inactive	inactive	inactive	inactive	inactive	inactive	inactive	inactive	inactive	inactive	inactive	inactive	inactive	–	–	–
NCC(CP(=O)(O)O)c1ccc(Cl)cc1 (stereo unspecified)	inactive	inactive	inactive	inactive	inactive	–	inactive	inactive	–	inactive	inactive	inactive	–	inactive	inactive	–	–	–
COc1ccc(CNC(=O)/C=C/c2ccc3[nH]cc(CCN(C)C)c3c2)cc1	10 µM (active)	inactive	inactive	inactive	inactive	inactive	inactive	inactive	–	inactive	inactive	inactive	inactive	inactive	inactive	–	–	–
Cc1c2ccncc2c(C)c2c1[nH]c1ccccc12	1.41 µM (active)	inactive	10 µM (active)	–	–	inactive	–	–	–	inactive	–	inactive	–	inactive	–	inactive	–	–
C[C@H]1CCC[C@H](O)CCCCCc2cc(O)cc(O)c2C(=O)O1	–	–	–	–	–	–	–	–	–	–	–	–	–	–	–	–	inactive	–
Cc1sc2ccccc2c1CC1=NCCN1	–	inactive	inactive	inactive	inactive	inactive	inactive	inactive	inactive	inactive	inactive	inactive	inactive	inactive	inactive	inactive	–	inactive
CC(C)Nc1ccc(Nc2ccccc2)cc1	–	–	–	–	–	–	–	–	–	–	–	–	–	–	–	–	inactive	–
Clc1cc(I)cc(Cl)c1NC1=NCCN1	–	inactive	inactive	inactive	inactive	inactive	inactive	–	–	inactive	inactive	inactive	inactive	inactive	–	–	–	inactive
NC(Cc1cc(O)c(O)cc1O)C(=O)O (stereo unspecified)	inactive	–	1.41 µM (active)	inactive	inactive	inactive	inactive	–	inactive	0.656 µM (active)	4.74 µM (active)	inactive	inactive	inactive	–	–	–	–
CN1CCC(c2c[nH]c3ccc(O)cc23)CC1	–	inactive	inactive	inactive	inactive	–	inactive	inactive	–	inactive	inactive	inactive	inactive	inactive	inactive	–	–	inactive
C[N+]1(C)CCC(OC(=O)C(c2ccccc2)c2ccccc2)CC1	7.94 µM (active)	inactive	inactive	–	–	–	–	inactive	inactive	–	–	–	–	–	–	–	–	–
C=CCN1CC[C@]23c4c5ccc(O)c4O[C@@H]2/C(=N/N=C2\CC[C@@]4(O)C6Cc7ccc(O)c8c7[C@@]4(CCN6CC=C)[C@@H]2O8)CC[C@@]3(O)C1C5	2.82 µM (active)	–	inactive	–	–	–	–	–	15.8 µM (active)	inactive	inactive	inactive	inactive	inactive	inactive	inactive	–	–
CC(=O)c1c(O)c(C)c(O)c(Cc2c(O)c3c(c(C(=O)/C=C/c4ccccc4)c2O)OC(C)(C)C=C3)c1O	5.62 µM (active)	–	–	inactive	inactive	inactive	inactive	–	–	inactive	18.9 µM (active)	inactive	inactive	inactive	–	–	–	–
Oc1cc(Cl)c(Cl)cc1Cl	–	–	–	–	–	–	–	–	–	–	–	–	–	–	–	–	inactive	–
COc1ccc2c(c1OC)C(=O)OC2C1c2cc3c(cc2CCN1C)OCO3 (stereo unspecified)	inactive	inactive	inactive	–	–	–	–	inactive	inactive	–	–	–	–	–	–	–	–	–
CCS(=O)(=O)Nc1cccc(C(=C2CCCCC2)c2cnc[nH]2)c1	12.6 µM (active)	–	inactive	inactive	inactive	inactive	inactive	inactive	inactive	inactive	inactive	inactive	inactive	inactive	inactive	–	–	–
CN(N=O)c1cc(O)ccc1O	inactive	inactive	7.94 µM (active)	–	–	inactive	–	inactive	inactive	inactive	23.8 µM (active)	inactive	inactive	inactive	7.57 µM (active)	–	–	–
C[C@]12CCC(=O)C[C@@H]1CC[C@@H]1[C@@H]2CC[C@]2(C)[C@@H](O)CC[C@@H]12	–	–	–	–	–	–	–	–	–	–	–	–	–	–	–	–	inactive	–
C[N+]1(C)CCOC(O)(c2ccc(-c3ccc(C4(O)C[N+](C)(C)CCO4)cc3)cc2)C1 (stereo unspecified)	–	inactive	inactive	inactive	inactive	inactive	inactive	inactive	inactive	inactive	inactive	inactive	inactive	inactive	–	–	–	inactive
